According to PubChem BioAssay:
Results with a measured potency or affinity are listed apart. The source made the active and inactive calls. Unless noted, no rule for the calls is given here.

target: Calcium-dependent protein kinase 1 (Plasmodium falciparum (isolate 3D7)) (UniProt P62344); experiment: PfCDPK1 kinase inhibitors, biochemical, TCAMS library (AID 1159585; cut-off not given, nearly all actives have IC50 up to about 0.98 µM;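 also: inhibitors leave more ATP so luminescence rises with inhibition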); conditions: recombinant PfCDPK1, Kinase-Glo ATP depletion luminescence
Sequence (P62344 whole entry, looked up): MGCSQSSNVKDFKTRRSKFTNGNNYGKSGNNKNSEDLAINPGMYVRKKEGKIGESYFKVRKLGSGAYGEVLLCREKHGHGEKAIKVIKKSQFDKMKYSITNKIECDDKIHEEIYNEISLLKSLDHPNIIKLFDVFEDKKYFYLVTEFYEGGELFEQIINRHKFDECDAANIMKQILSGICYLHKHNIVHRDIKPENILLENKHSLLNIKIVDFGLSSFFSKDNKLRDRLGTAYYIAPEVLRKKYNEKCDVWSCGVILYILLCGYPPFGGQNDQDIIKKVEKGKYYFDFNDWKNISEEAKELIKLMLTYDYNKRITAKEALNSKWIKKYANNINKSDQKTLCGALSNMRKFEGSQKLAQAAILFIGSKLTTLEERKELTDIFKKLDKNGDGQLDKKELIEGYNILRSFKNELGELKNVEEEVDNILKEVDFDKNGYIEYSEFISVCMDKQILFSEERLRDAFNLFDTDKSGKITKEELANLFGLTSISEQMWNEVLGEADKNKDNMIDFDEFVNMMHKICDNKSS

Row | SMILES | outcome
1 | O=C(/C=C/c1c(Cl)cccc1Cl)NC1CCC(CN2[C@@H]3CC[C@H]2CC(c2c[nH]c4ccccc24)C3)CC1 (stereo not given in full) | inactive
2 | N#Cc1ccc(N(CC(=O)NCCc2ccccc2)CC2CC2)c2ccccc12 | inactive
3 | CC(Cc1ccc(-c2nc3ccccc3[nH]2)cc1)NCC(O)c1cccc(C(F)(F)F)c1 (stereo not given) | inactive
4 | O=C(/C=C/C=C/c1ccccc1)NC1CCC(CN2CCC(c3c[nH]c4ccccc34)CC2)CC1 (stereo not given) | inactive
5 | CN(c1cc(NC(=O)c2ccc(F)cc2)ccn1)C1CCN(Cc2ccc(C#N)cc2)CC1 | inactive
6 | COc1cc(NCCCNC(=O)c2cn(Cc3ccccc3)c3ccccc23)nc2ccccc12 | inactive

target: Plasmodium falciparum protein kinase 6 (PK6, PF3D7_1337100) (UniProt Q8IDW1); experiment: PfPK6 kinase inhibitors, biochemical, TCAMS library (AID 1159586); conditions: recombinant PfPK6, Kinase-Glo ATP depletion luminescence
Sequence (Q8IDW1 1-305): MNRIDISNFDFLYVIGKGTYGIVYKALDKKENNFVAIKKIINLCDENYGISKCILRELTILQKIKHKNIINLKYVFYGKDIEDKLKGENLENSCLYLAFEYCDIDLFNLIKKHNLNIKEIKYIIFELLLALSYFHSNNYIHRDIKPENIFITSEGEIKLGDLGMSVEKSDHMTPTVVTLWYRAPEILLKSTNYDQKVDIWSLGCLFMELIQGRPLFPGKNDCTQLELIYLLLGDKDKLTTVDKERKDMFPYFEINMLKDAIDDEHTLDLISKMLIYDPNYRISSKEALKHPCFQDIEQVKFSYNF

Row | SMILES | outcome
7 | CCCCC/C=C/C(=O)NC1CCC(CN2CCC(c3c[nH]c4ccccc34)CC2)CC1 (stereo not given) | inactive
8 | COc1ccc(O)c(CN2CCN(c3cc(C)ccc3C)CC2)c1 | inactive
9 | CC[C@H]1CN2CC[C@H]1C[C@@H]2[C@@H](O)c1cc(Cl)nc2ccc(OC)cc12 | inactive
10 | CC(Cc1ccc(Sc2ccccc2)cc1)NCC(O)c1cccc(C(F)(F)F)c1 (stereo not given) | inactive
11 | CC(C)CCNC(=O)c1cc(C(=O)c2cc(F)ccc2O)cn(CCC(C)C)c1=O | inactive
12 | O=C(/C=C/c1ccc(Cl)c(Cl)c1)N1CCC(CN2CCC(c3c[nH]c4ccc(O)cc34)CC2)CC1 | inactive
13 | Oc1ccc2[nH]cc(C3=CCN(CCc4ccccc4)CC3)c2c1 | inactive
14 | C/C=C1\CN2CC[C@H]1C[C@H]2[C@H](O)c1ccnc2ccc(O)cc12 | inactive
15 | CC[C@H]1CN2CC[C@@H]1C[C@H]2[C@H](O)c1cc(N2CCC(N3CCCCC3)CC2)nc2ccc(OC)cc12 | inactive
16 | S=C(NCC1CCCCC1)NC1CCC(CN2CCC(c3c[nH]c4ccccc34)CC2)CC1 (stereo not given) | inactive
17 | COc1cc(C=CC(=O)N2CCC(CN3CCC(c4c[nH]c5ccccc45)CC3)CC2)ccc1O | inactive
18 | CCOc1ccc2nccc([C@@H](O)[C@@H]3C[C@@H]4CCN3C[C@@H]4CC)c2c1 | inactive
19 | CC1(CCCCN2CC=C(c3c[nH]c4ccccc34)CC2)C(=O)Nc2ccccc21 (stereo not given) | inactive
20 | CN1CC=C(c2c[nH]c3ccc(OC(=O)c4ccccc4)cc23)C1 | inactive
21 | Cc1[nH]c2c(C)cc(NS(C)(=O)=O)cc2c1C1CCN(CC2CCN(C(=O)/C=C/c3ccc(Cl)c(Cl)c3)CC2)CC1 | inactive
22 | COC(=O)c1ccc(CC(C)NCC(O)c2cccc(Cl)c2Cl)cc1 (stereo not given) | inactive
23 | Oc1ccc(CN2CCN(CCOC(c3ccc(F)cc3)c3ccc(F)cc3)CC2)cc1Cl | inactive

Row | SMILES | outcome
24 | COC(=O)c1ccc(CC(C)NCC(O)c2ccc(F)c(Cl)c2)cc1 (stereo not given) | inactive
25 | O=C(C=Cc1ccccc1Br)NC1CCC(CN2CCC(c3c[nH]c4ccccc34)CC2)CC1 (stereo not given) | inactive
26 | CC[C@H]1CN2CC[C@H]1C[C@H]2[C@H](O)c1cc(Cl)nc2ccc(OC)cc12 | inactive
27 | CC(=O)C1(c2ccccc2)CCN(CCC2(c3ccc(Cl)c(Cl)c3)CN(C(=O)Nc3cccc(C(F)(F)F)c3)CCO2)CC1 (stereo not given) | inactive
28 | Cc1[nH]c2ccccc2c1C1=CCN(CCCCC23CCCc4cccc(c42)NC3=O)CC1 (stereo not given) | inactive
29 | Oc1ccc2[nH]cc(C3=CCN(Cc4ccccc4)CC3)c2c1 | inactive
30 | CN1CC=C(c2c[nH]c3ccc(Sc4ccccc4)cc23)CC1 | inactive
31 | OC(CNC1CCCCCC1)c1ccc(Cl)c(Cl)c1 (stereo not given) | inactive
32 | CC[C@H]1CN2CC[C@H]1C[C@H]2[C@H](O)c1cc(-c2cccc(F)c2)nc2ccc(OC)cc12 | inactive
33 | COC(=O)c1ccc(CC(C)NCC(O)c2cccc(C(F)(F)F)c2)c(Cl)c1 (stereo not given) | inactive
34 | Cc1ccc(CC(C)NCC(O)c2cccc(Br)c2)cc1 (stereo not given) | inactive
35 | COc1ccc2[nH]cc(C3C[C@H]4CC[C@@H](C3)N4CCC3CCN(C(=O)/C=C/c4ccc(Cl)c(Cl)c4)CC3)c2c1 (stereo not given in full) | inactive
36 | CCOC(C(=O)OCC1CCCN1C(C)C)(c1ccccc1)c1ccccc1 (stereo not given) | inactive
37 | CN(C)c1cccc(NC(=O)NC2N=C(c3ccccc3)c3ccccc3N(CC(=O)N(C)c3ccccc3)C2=O)c1 (stereo not given) | inactive
38 | CC(=O)Nc1ccc2[nH]cc(C3CCN(CC4CCC(NC(=O)/C=C/c5ccc(Cl)c(Cl)c5)CC4)CC3)c2c1 (stereo not given) | inactive
39 | O=C(Cc1cc(=O)oc2cc(O)ccc12)NC1CCC(CN2CCC(c3c[nH]c4ccccc34)CC2)CC1 (stereo not given) | inactive
40 | COc1ccc(CN2CCN(CCOC(c3ccccc3)c3ccccc3)CC2)c(O)c1 | inactive
